Assay [1] is described as follows: binders of probe aFSTL3 on microarray, primary screen, stem cell growth factor project, biochemical, small-molecule microarray, fluorescence 635/667 (AID 1064).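 Note: measures binding of the biotinylated anti-FSTL3 antibody to printed compounds.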 As to conditions: higher = more signal.
The nature of assay [2]: binders from COS7 lysate, DM2A8 probe, primary screen, torsin A project, cell lysate, small-molecule microarray, fluorescence 635/667 (AID 1065). As to conditions: higher = more signal, COS7 lysate expressing mutant human TOR1A.
A short description of assay [3]: binders of probe aFGF2 on microarray, primary screen, stem cell growth factor project, biochemical, small-molecule microarray, fluorescence 635/667 (AID 1067).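 Note: measures binding of biotinylated aFGF2 protein to printed compounds on slides; z-score merges feature fluorescence and signal-to-noise across triplicate slides.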 As to conditions: higher = more signal.
The nature of assay [4]: binders of probe aFGF10 on microarray, primary screen, stem cell growth factor project, biochemical, small-molecule microarray, fluorescence 635/667 (AID 1071).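 Note: score merges 667 nm spot intensity and signal to noise from triplicate slides.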 As to conditions: higher = more signal.
Assay [5] deals with Neurogenic locus notch homolog protein 2 (Homo sapiens) (UniProt Q04721). Nature of the assay: Notch2 binders on small-molecule microarrays, primary screen, biochemical, small-molecule microarray, 635 nm fluorescence, stem cell growth factors (AID 1073). As to conditions: Notch2 binding, higher = more signal.
For assay [6], the target named is Pro-neuregulin-1, membrane-bound isoform (Homo sapiens) (UniProt Q02297). The experiment in a line: NRG1 binders on small-molecule microarrays, primary screen, psychiatric disease protein project, biochemical, small-molecule microarray, fluorescence 635/667 (AID 1075).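 Note: score combines 667 nm spot fluorescence with signal to noise.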 The note with it: NRG1 binding, 635 nm fluorescence, higher = more signal.
Sequence of Pro-neuregulin-1, membrane-bound isoform (Homo sapiens) (Q02297 whole entry, looked up, the tested form may be a part, canonical isoform): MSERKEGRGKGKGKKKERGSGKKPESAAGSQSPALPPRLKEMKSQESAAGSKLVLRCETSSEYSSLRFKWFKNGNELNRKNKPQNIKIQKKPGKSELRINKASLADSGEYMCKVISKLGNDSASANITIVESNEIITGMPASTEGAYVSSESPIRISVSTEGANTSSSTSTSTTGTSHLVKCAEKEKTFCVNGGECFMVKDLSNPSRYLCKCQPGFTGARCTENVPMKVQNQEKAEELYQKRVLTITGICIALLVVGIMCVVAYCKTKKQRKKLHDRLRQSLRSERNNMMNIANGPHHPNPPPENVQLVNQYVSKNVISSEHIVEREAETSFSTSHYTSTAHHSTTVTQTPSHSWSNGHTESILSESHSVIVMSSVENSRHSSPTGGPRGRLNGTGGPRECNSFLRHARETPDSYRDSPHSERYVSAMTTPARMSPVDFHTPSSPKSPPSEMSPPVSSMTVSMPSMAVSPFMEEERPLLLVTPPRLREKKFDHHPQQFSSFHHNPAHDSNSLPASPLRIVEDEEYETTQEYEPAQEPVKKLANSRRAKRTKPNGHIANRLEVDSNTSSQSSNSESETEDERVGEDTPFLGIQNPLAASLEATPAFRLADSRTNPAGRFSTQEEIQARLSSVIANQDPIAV
The test system of assay [7] is Neuregulin-1 EGF-like domain. Nature of the assay: binders of neuregulin-1 EGF-like domain, primary screen, biochemical, small-molecule microarray, 635 nm fluorescence (AID 1081).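 Note: binding of the protein to compounds printed on small-molecule microarray slides.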 The note with it: small-molecule microarray binding, higher = more signal.
A short description of assay [8]: FRG1 promoter luciferase signal modulators, primary screen, FRG1 inhibition for FSHD, cell-based, C2C12 myotubes, firefly/Renilla luciferase, luminescence (AID 1084). The note with it: higher = more signal, called active from +8 up or from −8 down.
A short description of assay [9]: binders of probe aFST on microarray, primary screen, stem cell growth factor project, biochemical, small-molecule microarray, fluorescence 635/667 (AID 1086).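 Note: score merges 667 nm fluorescence with signal-to-noise of each printed compound spot.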 The note with it: higher = more signal.
Assay [10] in a line: binders of probe aHhip on microarray, primary screen, stem cell growth factor project, biochemical, small-molecule microarray, fluorescence 635/667 (AID 1087).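 Note: score merges spot fluorescence at 667nm with spot signal to noise ratio.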 As to conditions: higher = more signal.
Assay [11] deals with PRMT1 (protein arginine N-methyltransferase 1). The experiment in a line: PRMT1 binders on small-molecule microarrays, primary screen, biochemical, small-molecule microarray, 635 nm fluorescence (AID 1088).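 Note: binding of Prmt1 protein to compounds spotted on small-molecule microarray slides.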 The note with it: small-molecule microarray binding, higher = more signal.
The nature of assay [12]: yeast growth modulation, basal conditions, primary screen, YJM789 clinical isolate, OD600, 24 h (AID 1089).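 Note: growth of clinical yeast isolate S. cerevisiae YJM 789 seeded 1000 cells per well; test concentration not given here.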 The note with it: S. cerevisiae YJM789 growth, higher = more signal, called active from +8 up or from −8 down.
Assay [13] in a line: fission yeast growth modulation, primary screen, strain 972, OD600, 24 h, no modulator (AID 1090).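 Note: basal condition with compound alone and no growth modifier present; test concentration not given here.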 The note with it: S. pombe 972 growth, higher = more signal, called active from +8 up or from −8 down.
A short description of assay [14]: S. cerevisiae growth modulation with rapamycin, primary screen, strain BY4716, OD600, 96 h (AID 1091). Note: test concentration not given here. As to conditions: higher = more signal, called active from +8 up or from −8 down.
For assay [15], the target named is Torsin-1A-interacting protein 2 (Homo sapiens) (UniProt Q8NFQ8). Nature of the assay: LULL1 binders on small-molecule microarray, primary screen, cell lysate, human LULL1 lysate, 635/667 nm fluorescence (AID 1092).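 Note: probe is lysate of COS7 cells overexpressing human LULL1; score merges per-feature 667 nm fluorescence with signal-to-noise.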 The note with it: hLULL1 lysate binding, 635 nm fluorescence, higher = more signal.
Sequence of Torsin-1A-interacting protein 2 (Homo sapiens) (Q8NFQ8 whole entry, looked up): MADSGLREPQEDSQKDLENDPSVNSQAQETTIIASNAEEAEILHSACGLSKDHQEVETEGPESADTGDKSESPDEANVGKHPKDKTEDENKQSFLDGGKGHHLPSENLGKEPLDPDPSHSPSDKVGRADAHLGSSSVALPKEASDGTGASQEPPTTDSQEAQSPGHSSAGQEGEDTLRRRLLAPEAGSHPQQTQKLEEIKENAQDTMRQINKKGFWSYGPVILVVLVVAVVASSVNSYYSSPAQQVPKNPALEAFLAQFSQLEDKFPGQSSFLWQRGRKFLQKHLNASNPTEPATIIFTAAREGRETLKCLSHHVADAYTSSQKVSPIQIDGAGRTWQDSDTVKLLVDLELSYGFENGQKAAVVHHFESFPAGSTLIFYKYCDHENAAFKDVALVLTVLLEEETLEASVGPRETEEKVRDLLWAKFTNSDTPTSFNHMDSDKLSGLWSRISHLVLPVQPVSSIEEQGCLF
A short description of assay [16]: E. coli growth modulation, two-sided OD650, primary screen, E. coli filamentation project, strain DRC41, 24 h (AID 1093).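 Note: MC1000 strain lacking acrAB efflux and sulA so SOS filamentation is blocked; test concentration not given here.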 The note with it: OD650, 24 h, higher = more signal, called active from +8 up or from −8 down.
The nature of assay [17]: small-molecule microarray binders of probe aLefty2, primary screen, biochemical, biotinylated probe, 635/667 nm fluorescence (AID 1094).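 Note: score merges spot fluorescence near 667 nm with spot signal-to-noise ratio.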 As to conditions: higher = more signal.
Assay [18] relates to Noggin (protein binding on small-molecule microarray). The experiment in a line: Noggin binders on small-molecule microarray, primary screen, biochemical, 635/667 nm fluorescence (AID 1095).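 Note: score merges 667 nm feature fluorescence with signal to noise over triplicate slides.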 The note with it: 635 nm fluorescence, higher = more signal.
Assay [19] concerns the target Neurogenic locus notch homolog protein 3 (Homo sapiens) (UniProt Q9UM47). Nature of the assay: NOTCH3 binders on small-molecule microarray, primary screen, biochemical, 635/667 nm fluorescence (AID 1096). The note with it: NOTCH3 binding, 635 nm fluorescence, higher = more signal.
Assay [20] is described as follows: small-molecule microarray binders of probe aEGFR, primary screen, biochemical, biotinylated probe, 635/667 nm fluorescence (AID 1097).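 Note: probe is a biotinylated anti-EGFR antibody binding compounds printed on slides; score combines fluorescence near 667 nm and signal to noise of each spot.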 As to conditions: higher = more signal.

Molecules are shown by their SMILES. Activity calls are given as the source filed them.

Sequence of Neurogenic locus notch homolog protein 3 (Homo sapiens) (Q9UM47 whole entry, looked up): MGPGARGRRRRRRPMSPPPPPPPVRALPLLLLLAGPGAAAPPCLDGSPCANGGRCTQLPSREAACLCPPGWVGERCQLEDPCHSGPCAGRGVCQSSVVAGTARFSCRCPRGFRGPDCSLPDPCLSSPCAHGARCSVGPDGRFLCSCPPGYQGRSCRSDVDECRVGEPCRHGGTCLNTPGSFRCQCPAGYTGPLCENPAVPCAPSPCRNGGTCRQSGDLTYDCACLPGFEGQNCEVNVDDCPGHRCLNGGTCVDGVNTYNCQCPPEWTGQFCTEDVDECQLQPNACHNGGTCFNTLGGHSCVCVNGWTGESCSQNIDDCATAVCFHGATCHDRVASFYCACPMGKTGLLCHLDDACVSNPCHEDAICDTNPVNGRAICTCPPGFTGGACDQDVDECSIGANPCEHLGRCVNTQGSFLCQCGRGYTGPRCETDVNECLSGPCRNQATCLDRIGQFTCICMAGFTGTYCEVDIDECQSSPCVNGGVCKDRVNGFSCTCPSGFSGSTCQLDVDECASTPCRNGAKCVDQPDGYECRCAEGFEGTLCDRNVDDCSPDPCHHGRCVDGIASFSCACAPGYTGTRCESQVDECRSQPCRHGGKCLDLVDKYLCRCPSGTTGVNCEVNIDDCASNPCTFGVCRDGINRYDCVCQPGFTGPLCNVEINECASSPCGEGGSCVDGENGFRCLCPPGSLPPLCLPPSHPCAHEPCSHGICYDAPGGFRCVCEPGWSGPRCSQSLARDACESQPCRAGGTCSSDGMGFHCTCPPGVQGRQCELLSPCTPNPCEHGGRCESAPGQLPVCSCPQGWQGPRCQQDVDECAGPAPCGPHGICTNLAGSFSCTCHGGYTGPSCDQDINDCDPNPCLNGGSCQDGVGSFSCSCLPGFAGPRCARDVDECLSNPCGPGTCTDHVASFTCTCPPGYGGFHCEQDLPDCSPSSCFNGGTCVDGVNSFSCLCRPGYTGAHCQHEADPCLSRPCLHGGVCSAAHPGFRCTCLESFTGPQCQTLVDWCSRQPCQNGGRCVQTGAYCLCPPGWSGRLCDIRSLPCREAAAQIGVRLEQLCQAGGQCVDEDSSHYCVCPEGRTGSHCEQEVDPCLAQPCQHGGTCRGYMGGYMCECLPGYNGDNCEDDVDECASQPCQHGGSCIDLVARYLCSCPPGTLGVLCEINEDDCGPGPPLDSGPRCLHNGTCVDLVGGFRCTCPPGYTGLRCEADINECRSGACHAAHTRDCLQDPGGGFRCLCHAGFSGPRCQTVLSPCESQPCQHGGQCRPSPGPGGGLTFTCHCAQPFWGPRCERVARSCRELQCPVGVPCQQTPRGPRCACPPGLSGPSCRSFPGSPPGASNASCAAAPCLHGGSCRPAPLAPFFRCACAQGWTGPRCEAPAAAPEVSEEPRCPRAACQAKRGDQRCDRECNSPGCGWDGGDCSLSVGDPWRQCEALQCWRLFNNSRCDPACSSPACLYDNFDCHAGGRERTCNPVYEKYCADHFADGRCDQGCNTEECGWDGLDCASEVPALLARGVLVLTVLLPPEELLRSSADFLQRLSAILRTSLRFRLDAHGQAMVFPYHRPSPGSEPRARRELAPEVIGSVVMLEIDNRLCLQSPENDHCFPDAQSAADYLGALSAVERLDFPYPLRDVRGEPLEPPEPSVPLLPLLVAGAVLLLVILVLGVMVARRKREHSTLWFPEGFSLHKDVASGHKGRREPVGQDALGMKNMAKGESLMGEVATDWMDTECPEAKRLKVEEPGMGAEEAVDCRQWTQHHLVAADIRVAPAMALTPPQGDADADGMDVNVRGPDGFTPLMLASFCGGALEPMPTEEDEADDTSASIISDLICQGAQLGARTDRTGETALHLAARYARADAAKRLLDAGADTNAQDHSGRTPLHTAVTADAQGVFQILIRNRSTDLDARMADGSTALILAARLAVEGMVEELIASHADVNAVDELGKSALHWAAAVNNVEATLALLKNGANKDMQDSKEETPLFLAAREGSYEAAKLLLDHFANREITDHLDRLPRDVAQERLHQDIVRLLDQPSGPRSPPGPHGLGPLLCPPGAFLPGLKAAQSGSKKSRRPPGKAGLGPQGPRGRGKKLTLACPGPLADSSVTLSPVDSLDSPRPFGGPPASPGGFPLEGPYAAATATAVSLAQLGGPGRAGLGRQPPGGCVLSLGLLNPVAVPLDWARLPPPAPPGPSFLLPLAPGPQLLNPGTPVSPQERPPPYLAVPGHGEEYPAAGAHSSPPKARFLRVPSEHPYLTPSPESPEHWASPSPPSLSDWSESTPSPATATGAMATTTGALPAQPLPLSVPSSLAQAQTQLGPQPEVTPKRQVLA

For the compound `COCCOC(=O)N1C(=O)[C@@]2(c3cc(C#CC4(O)CCCCCC4)ccc31)[C@H](c1ccc(O)cc1)N1[C@H](c3ccccc3)[C@H](c3ccccc3)OC(=O)[C@H]1[C@@H]2C(=O)N1CCCCCCC1`, the composite z-score in assay [1] was found to be 2.85; in assay [2], 0.567; in assay [3], 0.0059; in [4], 0.83; in assay [5], 0.547; in assay [6], 0.903. Moreover, the composite z-score in assay [7] turned out to be 1.15; in [9], 2.06; in assay [10], 1.39; in assay [11], 1.55; in assay [15], 2.09; in assay [17] it was 0.189. For the same compound, the composite z-score was found to be 1.3 in assay [18], 1.06 in assay [19] and 0.0896 in assay [20]. For the same compound, the z-score is -0.0559 (inactive) in [8]; -0.016 (inactive) in assay [12]; 0.056 (inactive) in assay [13]; 0.367 (inactive) in assay [14]; 0.709 (inactive) in [16].

Regarding `CC(=O)OCC1C2CC[C@H]3C(OCc4ccc(F)cc4C(F)(F)F)OC[C@]4(C)[C@H]3C2=C(CN4C(=O)OC(C)(C)C)[C@H](C)C1COC(C)=O` (stereo not given in full), the composite z-score in [1] was 0.496; in [2], 1.4; in [3] it was -0.0336; in assay [4] it was 0.363; in [5] it was 0.101; in [6], 0.823. Also, the composite z-score in assay [7] was 0.783; in assay [9], 0.579; in assay [10], 0.141; in [11], -0.025; in assay [15] it was 1.35; in assay [17] it was 0.054. Besides, the composite z-score was 1.2 in assay [18], -0.439 in assay [19] and -0.0512 in assay [20]. The z-score was 1.06 (inactive) in assay [8]; 1.56 (inactive) in [12]; 2.04 (inactive) in [13]; 1.15 (inactive) in [14]; -1.36 (inactive) in assay [16].

`CCCCCCc1nc(-c2ccc(-c3ccc(Cl)c(Cl)c3)o2)cc2c1[Si](C(C)C)(C(C)C)OC2`: the composite z-score in assay [1] is 0.0736; in assay [2], -0.207; in [3], -0.162; in assay [4], -0.632; in assay [5], -1.01; in assay [6], -0.14. Besides, the composite z-score in [7] was 0.262; in assay [9] it was -0.634; in assay [10], -0.134; in [11], -0.849; in assay [15] it was 0.582; in [17] it was -0.159. Also, the results for the composite z-score in [18], in [19] and in [20] were -0.561, -0.453 and -0.257, respectively. The z-score in assay [8] was 1.25 (inactive); in [12], -0.625 (inactive); in assay [13], -7.54 (inactive); in assay [14], 3.66 (inactive); in assay [16], 0.66 (inactive).

In the case of `COc1ccc(NN2C(C(O)c3ccc(I)cc3)C=CC3C(=O)N(C4CCCCC4)C(=O)C32)cc1` (stereo not given), the composite z-score was 0.0109 in assay [1]; 0.813 in [2]; -0.0024 in [3]; 0.896 in [4]; 1.39 in [5]; 1.02 in assay [6]. The composite z-score came to 1.04 in assay [7]; 1.61 in [9]; 0.245 in assay [10]; 1.55 in assay [11]; 3.04 in assay [15]; 0.109 in assay [17]. Further, the composite z-score in [18] was 0.715; in assay [19], 1.03; in assay [20] it was 0.257. Besides, the z-score in [8] was -0.21 (inactive); in assay [12], 0.147 (inactive); in assay [13], 1.26 (inactive); in assay [14] it was 0.801 (inactive); in assay [16] it was -0.0155 (inactive).

`COc1ccc(C(=O)Nc2ccc3c(c2)[C@@]2(O[C@H](CCO)[C@@H]([Si](C)(C)c4ccc(OC)cc4)[C@@H]2C)C(=O)N3Cc2ccccc2)cc1`: the composite z-score in assay [1] was -0.122; in assay [2] it was 0.143; in assay [3], -0.0333; in assay [4], -0.0652; in assay [5], 0.562; in assay [6], 0.929. Besides, the composite z-score in assay [7] was 1.07; in assay [9], 0.154; in assay [10] it was 0.2; in assay [11], 1.28; in assay [15], 1.94; in [17], -0.0124. For the same compound, the composite z-score in assay [18] is 1.32; in assay [19] it was 0.742; in assay [20] it was -0.0828. The z-score is -3.68 (inactive) in [8]; -0.0565 (inactive) in assay [12]; -4.96 (inactive) in [13]; 2.7 (inactive) in [14]; 0.629 (inactive) in assay [16].

(Values after PubChem BioAssay.)
